Data taken from PubChem BioAssay AID493052 (Broad Institute, 2011).
Entries with a potency or affinity are not part of this list. Activity calls are given as the source filed them.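 The calls were made as follows: active = viability falls with dose and fitted half-maximal concentration is at most ten times the top valid dose; inconclusive = flat partial loss of 30 to 70 percent, or poor fit; inactive = flat within 30 percent, too weak, or rising signal.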

Assay: BJeHLT cell viability loss – BJeHLT cells, dry powder, counter-screen for Ras selective lethality project, dose response (AID 493052)

SMILES	outcome
COc1ccc(N(C(=O)CSc2ncccn2)C(C(=O)NCCc2ccccc2)c2cccs2)cc1Cl (stereo not given)	inactive
COc1ccc(N(C(=O)CO)C(C(=O)NCCc2ccccc2)c2cccs2)cc1Cl (stereo not given)	inactive
CCC(=O)N(c1ccc(OC)c(Cl)c1)C(C(=O)NCCc1ccccc1)c1cccs1 (stereo not given)	inactive
COCC(=O)N(c1ccc(OC)c(Cl)c1)C(C(=O)NCCc1ccccc1)c1cccs1 (stereo not given)	inactive
O=C(c1[nH]ncc1[N+](=O)[O-])N1CCN(C(c2ccccc2)c2ccccc2)CC1	inactive
